Hit rate of the full screen: of about 310,000 compounds, about 14,000 (4.5%) showed an effect of 50% or more. The effect is printed as a negative number. For the sample, strong results were picked, then their nearest neighbours and some compounds at random.
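Also: peak tail current of the secondary pulse compared with the same well before compound.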

Sequence of human ether-à-go-go-related gene (hERG) potassium channel (Q12809 whole entry, looked up): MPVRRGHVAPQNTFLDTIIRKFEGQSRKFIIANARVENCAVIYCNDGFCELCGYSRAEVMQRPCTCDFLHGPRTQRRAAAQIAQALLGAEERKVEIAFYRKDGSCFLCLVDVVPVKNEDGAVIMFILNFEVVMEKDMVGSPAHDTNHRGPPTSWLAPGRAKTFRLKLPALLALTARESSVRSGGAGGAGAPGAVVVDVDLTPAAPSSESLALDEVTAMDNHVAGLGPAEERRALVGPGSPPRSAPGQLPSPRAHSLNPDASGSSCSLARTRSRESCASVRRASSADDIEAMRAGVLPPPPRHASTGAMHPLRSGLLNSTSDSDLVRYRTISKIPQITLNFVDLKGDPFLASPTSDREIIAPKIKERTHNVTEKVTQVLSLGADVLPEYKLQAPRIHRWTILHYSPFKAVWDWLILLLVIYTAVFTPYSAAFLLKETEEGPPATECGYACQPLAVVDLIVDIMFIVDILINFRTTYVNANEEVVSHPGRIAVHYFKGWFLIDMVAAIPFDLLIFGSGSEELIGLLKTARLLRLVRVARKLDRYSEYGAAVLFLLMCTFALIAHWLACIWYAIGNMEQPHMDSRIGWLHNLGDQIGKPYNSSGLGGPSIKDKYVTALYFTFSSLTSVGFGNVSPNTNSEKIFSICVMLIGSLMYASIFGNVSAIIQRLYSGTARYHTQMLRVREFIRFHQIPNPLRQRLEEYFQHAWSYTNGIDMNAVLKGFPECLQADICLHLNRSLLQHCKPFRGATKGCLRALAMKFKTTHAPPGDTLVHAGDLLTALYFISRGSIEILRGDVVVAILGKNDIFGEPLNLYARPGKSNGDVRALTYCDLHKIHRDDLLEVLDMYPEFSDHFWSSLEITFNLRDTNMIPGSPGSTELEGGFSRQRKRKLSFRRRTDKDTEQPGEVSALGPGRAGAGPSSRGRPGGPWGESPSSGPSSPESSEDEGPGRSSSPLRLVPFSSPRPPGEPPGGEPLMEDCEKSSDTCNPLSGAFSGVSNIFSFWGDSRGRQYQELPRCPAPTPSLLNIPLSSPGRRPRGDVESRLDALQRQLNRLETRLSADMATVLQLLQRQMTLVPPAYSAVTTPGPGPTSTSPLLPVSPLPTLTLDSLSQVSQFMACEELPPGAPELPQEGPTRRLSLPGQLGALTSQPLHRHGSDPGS

The experiment has as its target human ether-à-go-go-related gene (hERG) potassium channel (human, UniProt Q12809). As to the kind of experiment: primary screen, population patch clamp on CHO cells stably expressing hERG; higher = less effect of the substance.
For the compound `COC(=O)COc1ccc(C(C2C(=O)CC(C)(C)CC2=O)C2C(=O)CC(C)(C)CC2=O)cc1`, the “hERG current change (%, negative = inhibition) at 10uM” value is given as 15.8%.

As to `S=c1[nH]nc(CSCCOc2ccccc2)o1`, the “hERG current change (%, negative = inhibition) at 10uM” value was 8.24%.

With `O=C(c1cccc([N+](=O)[O-])c1)N1CCN(Cc2ccccc2)CC1`, the “hERG current change (%, negative = inhibition) at 10uM” value is reported as -9.31%.

Consider `Cc1csc(SCC(=O)NCc2cccc(Cl)c2)n1`, for which the “hERG current change (%, negative = inhibition) at 10uM” value is reported as -7.05%.

As for `Cc1cc(Br)ccc1NC(=O)CN(C)C(=O)COc1cccc2c1OC(C)(C)C2`, the “hERG current change (%, negative = inhibition) at 10uM” value was -8.15%.

As to `N#Cc1cc2c(nc1SCc1cccc(Cl)c1)CCCCC2`, the “hERG current change (%, negative = inhibition) at 10uM” value is on record as 8.72%.

Consider `COCCCNC(=S)Nc1ccc2nc3n(c(=O)c2c1)CCCCC3`, for which the “hERG current change (%, negative = inhibition) at 10uM” value is recorded as 7.89%.

In the case of `CCOc1ccc(C(C)=O)cc1CSc1nc(C)cc(C)n1`, the “hERG current change (%, negative = inhibition) at 10uM” value was found to be -6.21%.

In the case of `O=S(=O)(c1ccccc1F)N1CCC(c2nc3ccccc3[nH]2)CC1`, the “hERG current change (%, negative = inhibition) at 10uM” value came to -13.3%.

As for `CCNC(=S)Nc1cc(OCC)c(NC(=O)c2ccco2)cc1OCC`, the “hERG current change (%, negative = inhibition) at 10uM” value is -1.82%.

Consider `CC(=O)c1ccc(-n2nncc2C)cc1`, for which the “hERG current change (%, negative = inhibition) at 10uM” value is listed as 19.8%.

Turning to `O=C(NCc1ccc(F)cc1)N[C@@H](Cc1ccccc1)C(=O)O`, the “hERG current change (%, negative = inhibition) at 10uM” value is listed as 7.44%.

Consider `CCN(CC)S(=O)(=O)c1ccc(N2CCOCC2)c(NC(=O)c2ccccc2)c1`, for which the “hERG current change (%, negative = inhibition) at 10uM” value was -25.6%.

For `COc1ccc(OC)c(CN2CCC(CNC(=O)Nc3cccc(Cl)c3)CC2)c1`, the “hERG current change (%, negative = inhibition) at 10uM” value was -60.8%.

On to `N#CCn1nnc(-c2ccc3c(c2)OCO3)n1`, for which the “hERG current change (%, negative = inhibition) at 10uM” value was -4.09%.

In the case of `Cc1cc(Nc2ccccc2)c2c([N+](=O)[O-])cc(C)c(C)c2n1`, the “hERG current change (%, negative = inhibition) at 10uM” value is -9.29%.

As for `Cl.Oc1ccc(CC2CC3CCN2CC3)cc1O` (centres unmarked), the “hERG current change (%, negative = inhibition) at 10uM” value is listed as 12.7%.

With `COc1ccc(C2(O)CCN(Cc3nnnn3Cc3ccc(C)cc3)CC2)cc1`, the “hERG current change (%, negative = inhibition) at 10uM” value came out at -21.4%.

Take `O=[N+]([O-])c1cc(C(F)(F)F)cc([N+](=O)[O-])c1NCCCNc1ccc([N+](=O)[O-])c2cccnc12`: the “hERG current change (%, negative = inhibition) at 10uM” value turned out to be 14.4%.

As for `Cc1ccc(Oc2ccccc2NC(=O)CN2C(=O)NC3(CCCC3)C2=O)cc1`, the “hERG current change (%, negative = inhibition) at 10uM” value is listed as 11%.

Regarding `CS(=O)(=O)N1CCN(C(=O)c2csc3ccccc23)CC1`, the “hERG current change (%, negative = inhibition) at 10uM” value came out at 2.35%.

For the compound `Cc1ccc(C(=O)NC(C)c2ccc(-n3ccnc3)cc2)cc1` (centres unmarked), the “hERG current change (%, negative = inhibition) at 10uM” value is given as -54%.

Take `O=C(NCC(c1ccco1)N1CCCCC1)c1ccc(NS(=O)(=O)c2ccc(F)cc2)cc1` (centres unmarked): the “hERG current change (%, negative = inhibition) at 10uM” value is listed as -13%.

With `O=C(CNc1cccc(S(=O)(=O)N2CCCC2)c1)Nc1ccc(C(F)(F)F)cc1`, the “hERG current change (%, negative = inhibition) at 10uM” value was 15.1%.

In the case of `CCOC(=O)CSc1nc(-c2ccncc2)ccc1C#N`, the “hERG current change (%, negative = inhibition) at 10uM” value is -61.6%.

As for `CCCCn1nnc(NC(=O)c2ccc([N+](=O)[O-])cc2Cl)n1`, the “hERG current change (%, negative = inhibition) at 10uM” value is listed as -31.1%.

Consider `C/C(=N\N=C1\NC(=O)CC(C(=O)O)S1)c1ccc(F)cc1` (centres unmarked), for which the “hERG current change (%, negative = inhibition) at 10uM” value was determined as 0.193%.

For `CCOC(=O)[C@@H]1[C@H]2COc3ccccc3[C@@H]2N2C(=O)N(c3ccccc3)C(=O)[C@@]12C`, the “hERG current change (%, negative = inhibition) at 10uM” value is recorded as 11.4%.

Turning to `CC(C)(CNC(=O)c1ccc(Cl)c(S(=O)(=O)N2CCc3ccccc3C2)c1)N1CCOCC1`, the “hERG current change (%, negative = inhibition) at 10uM” value is on record as -50.3%.

On to `O=C(Nc1ccccc1)C1CCN(C(=O)c2ccccc2)CC1`, for which the “hERG current change (%, negative = inhibition) at 10uM” value is on record as 4.62%.

As to `O=S(=O)(NCc1ccccn1)c1ccccc1`, the “hERG current change (%, negative = inhibition) at 10uM” value is recorded as -2.19%.

On to `COc1ccc(C(=O)NC2CCCCC2)cc1S(=O)(=O)N1CCOCC1`, for which the “hERG current change (%, negative = inhibition) at 10uM” value was determined as -14.8%.

With `CCOc1ccc(C(=O)NCCCCNC(=O)c2ccc(OCC)cc2)cc1`, the “hERG current change (%, negative = inhibition) at 10uM” value was found to be 21.8%.

Consider `CCOC(=O)C1CCCN(CCC(=O)Nc2c(C(=O)OC)[nH]c3cc(OC)ccc23)C1` (centres unmarked), for which the “hERG current change (%, negative = inhibition) at 10uM” value is on record as -59.6%.

With `CC(Nc1nc(N2CCOCC2)nc2ccccc12)c1ccccc1` (centres unmarked), the “hERG current change (%, negative = inhibition) at 10uM” value is -73.8%.

On to `CCc1ccccc1NC1=NCC(=O)N1Cc1ccccc1`, for which the “hERG current change (%, negative = inhibition) at 10uM” value amounted to 4.53%.

For the compound `CCOC(=O)c1ccoc1CSCc1ccc(C(=O)OC)o1`, the “hERG current change (%, negative = inhibition) at 10uM” value came out at 5.24%.

Take `O=C(CNC(=O)c1sc2ccccc2c1Cl)NC1CC1`: the “hERG current change (%, negative = inhibition) at 10uM” value worked out at 3.65%.

In the case of `COc1ccc(-c2nc3c(s2)CN(S(C)(=O)=O)CC3)cc1OC`, the “hERG current change (%, negative = inhibition) at 10uM” value is given as 15.2%.

With `Cc1cc(N2CCC(C(=O)Nc3ccc(F)cc3)CC2)nc(-c2ccccc2)n1`, the “hERG current change (%, negative = inhibition) at 10uM” value is given as -32.9%.

Turning to `COc1ccc(C2CC(c3cccs3)=NN2C(=O)CSc2nc(=O)n3ccccc3n2)cc1` (centres unmarked), the “hERG current change (%, negative = inhibition) at 10uM” value is -57.5%.

Take `CCc1nn(CC(=O)NCCC2=CCCCC2)c(=O)c2cc3cc(F)ccc3n12`: the “hERG current change (%, negative = inhibition) at 10uM” value stood at 15.7%.

Take `CCOc1ccc(N(CC(=O)NCc2ccc(F)cc2)C(=O)c2ccco2)cc1`: the “hERG current change (%, negative = inhibition) at 10uM” value is -54.6%.

As to `O=C(/C(C=Nc1ccc(F)cc1)=C(/O)c1ccco1)C(F)(F)F`, the “hERG current change (%, negative = inhibition) at 10uM” value is recorded as -26.7%.

As to `Cc1ccc2cc3cc(C(=O)NC4CC4)oc3nc2c1`, the “hERG current change (%, negative = inhibition) at 10uM” value is recorded as 8.43%.

Turning to `O=C(C1=C[C@H](C2CCCCC2)C[C@H](OCCCCO)O1)N1CCN(Cc2ccc3c(c2)OCO3)CC1`, the “hERG current change (%, negative = inhibition) at 10uM” value is -56.5%.

Turning to `COc1ccc(OC)c(CNC(=O)Cc2c(C(=O)O)[nH]c3ccccc23)c1`, the “hERG current change (%, negative = inhibition) at 10uM” value amounted to 15.3%.

In the case of `Cc1cccc(OCCC(=O)Nc2cc(S(=O)(=O)N3CCCCC3)ccc2N2CCOCC2)c1`, the “hERG current change (%, negative = inhibition) at 10uM” value was 6.71%.

Turning to `COc1cccc(/C=N/NC(=O)CN(C2=NS(=O)(=O)c3ccccc32)c2ccccc2)c1`, the “hERG current change (%, negative = inhibition) at 10uM” value was 0.919%.

Consider `O=C(O)CCCC(=O)N1CCN(c2nc(-c3ccccc3)c3ccccc3n2)CC1`, for which the “hERG current change (%, negative = inhibition) at 10uM” value was 1.86%.

Take `Clc1ccccc1/C=C/c1nc(-c2cccnc2)no1`: the “hERG current change (%, negative = inhibition) at 10uM” value amounted to 6.16%.

For `CCNC(=O)OCC12CC3CC(CC(C3)C1)C2`, the “hERG current change (%, negative = inhibition) at 10uM” value is listed as -5.85%.

Take `CC(C)CC(=O)Nc1ncnc2c1C(=O)CC(C)(C)C2`: the “hERG current change (%, negative = inhibition) at 10uM” value is recorded as -0.157%.

As for `CCn1c2ccccc2c2nnc(SCc3ccccc3)nc21`, the “hERG current change (%, negative = inhibition) at 10uM” value was determined as -3.61%.

`COc1ccc(S(=O)(=O)Nc2ccc3oc(C)c(C(=O)O)c3c2)cc1`: the “hERG current change (%, negative = inhibition) at 10uM” value is reported as 21.3%.

`Cl.O=C(NCCN1CCCC1)c1cccc(Cl)c1`: the “hERG current change (%, negative = inhibition) at 10uM” value is given as -51.6%.

(Values after publication PMC4336329 (PLoS ONE, 2015).)
